The supplement of paper PMC12669032
Values without a mark were called inactive.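 The calls were made as follows: active = AUC reduced over 20% with Padj below 0.05 in at least 2 of 3 replicates; inactive = otherwise.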

Tests used:
Assay in all cases: growth AUC relative to DMSO control (median of replicates) (fraction); higher = more growth (less inhibition), active = hit call of the paper
Conditions in all cases: 20 µM; 24 h
Coprococcus comes = system: Coprococcus comes
Method in brief: (§1)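 Gut bacterial monocultures in mGAM were treated with 20 µM compound (1% DMSO) and grown anaerobically at 37 °C in round-bottom 96-well plates from OD600 0.05. OD600 was read hourly for 24 h, with the minimum OD set to 0. Area under the growth curve was normalised to the plate median of solvent-only wells, or to row and column medians on the industrial chemical plate. Each value is the median of three biological replicates, each grown on a separate day.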

Escherichia coli ED1a = system: Escherichia coli ED1a
Method in brief: as §1

Escherichia coli IAI1 = system: Escherichia coli IAI1
Method in brief: as §1

Eubacterium rectale = system: Eubacterium rectale
Method in brief: as §1

[1] = system: Fusobacterium nucleatum subsp. animalis
Method in brief: as §1

Lactobacillus gasseri = system: Lactobacillus gasseri
Method in brief: as §1

Lactobacillus paracasei = system: Lactobacillus paracasei
Method in brief: as §1

Odoribacter splanchnicus = system: Odoribacter splanchnicus
Method in brief: as §1

[2] = system: Parabacteroides distasonis
Method in brief: as §1

Parabacteroides merdae = system: Parabacteroides merdae
Method in brief: as §1

Row | SMILES | growth AUC (Coprococcus comes) | growth AUC (Escherichia coli ED1a) | growth AUC (Escherichia coli IAI1) | growth AUC (Eubacterium rectale) | growth AUC [1] | growth AUC (Lactobacillus gasseri) | growth AUC (Lactobacillus paracasei) | growth AUC (Odoribacter splanchnicus) | growth AUC [2] | growth AUC (Parabacteroides merdae)
1 | CCCCCCCCCCCCCN1CC(C)OC(C)C1 (stereo not given) | 0.999 | 1.01 | 0.966 | 0.991 | 0.964 | 0.937 | 1.08 | 0.984 | 0.984 | 0.973
2 | CN=C=S | 1 | 1 | 1.01 | 0.972 | 0.977 | 0.962 | 1.04 | 1.06 | 1.08 | 1
3 | CCN(CC)c1nc(C)cc(OP(=S)(OC)OC)n1 | 0.982 | 1.03 | 0.978 | 1.06 | 0.996 | 0.984 | 0.982 | 0.966 | 0.813 | 0.962
4 | C[N+]1(C)CCCCC1.[Cl-] | 1.07 | 1.03 | 0.992 | 1.2 | 1.09 | 0.976 | 1.02 | 0.941 | 1 | 1.04
5 | CNC(=O)O/N=C(\C)C(C)S(C)=O (stereo not given) | 1.01 | 1.02 | 0.987 | 0.914 | 1.02 | 0.881 | 1.02 | 1.04 | 1.05 | 1.02
6 | Oc1ccc(Cl)c(Cl)c1Cl | 1.02 | 1.01 | 0.971 | 1.06 | 1.09 | 1.12 | 1.01 | 0.978 | 0.971 | 1.06
7 | CCOP(=O)(OCC)Oc1ccc(S(C)(=O)=O)cc1 | 1.01 | 0.98 | 0.977 | 1.13 | 0.996 | 1 | 0.976 | 1 | 1.11 | 1.03
8 | COc1ccccc1N | 0.993 | 1 | 1 | 1.08 | 1.04 | 1.02 | 1.02 | 1.16 | 1.28 | 1.02
9 | N#CCNC(=O)c1cnccc1C(F)(F)F | 0.993 | 1.01 | 0.961 | 0.97 | 0.991 | 1.06 | 0.974 | 1.02 | 1.02 | 1.03
10 | COc1cc(OC)nc(Sc2cccc(Cl)c2C(=O)O)n1 | 1.02 | 0.981 | 0.977 | 1.04 | 0.941 | 0.897 | 0.971 | 0.985 | 0.906 | 0.975
11 | C1CCC(NC2CCCCC2)CC1.O=NO | 0.832 | 0.991 | 0.95 | 0.601 (active) | 1 | 1.06 | 0.985 | 0.93 | 0.936 | 0.753 (active)
12 | O=C(NC(=O)c1c(F)cccc1F)Nc1cc(Cl)c(OC(F)(F)C(F)C(F)(F)F)cc1Cl (stereo not given) | 0.919 | 0.996 | 1 | 1.01 | 1.01 | 0.989 | 0.976 | 0.993 | 0.964 | 0.988
13 | C=CC(N)=O | 1.01 | 0.972 | 1 | 0.997 | 1.02 | 1.01 | 1.01 | 1.01 | 0.976 | 0.993
14 | CNC(=O)c1cc(Cl)cc(C)c1NC(=O)c1cc(Br)nn1-c1ncccc1Cl | 0.991 | 0.988 | 0.995 | 0.961 | 0.867 | 1.03 | 0.961 | 0.926 | 1.01 | 0.98
15 | CNC(=O)Oc1ccc(N(C)C)c(C)c1 | 0.992 | 1 | 1.01 | 1.06 | 1.08 | 0.909 | 1 | 0.861 | 0.977 | 0.986
16 | COP(=S)(OC)Oc1ccc([N+](=O)[O-])c(C)c1 | 0.982 | 0.986 | 0.979 | 1.1 | 0.994 | 1.01 | 1.01 | 0.962 | 0.89 | 0.944
17 | O=[N+]([O-])c1c(Cl)c(Cl)c(Cl)c(Cl)c1Cl | 0.821 | 1 | 1.01 | 0.909 | 0.942 | 1.16 | 0.945 | 0.946 | 0.969 | 0.942
18 | Cc1ccn2nc(S(=O)(=O)Nc3c(F)cccc3F)nc2n1 | 0.981 | 0.969 | 0.965 | 1.1 | 1.1 | 0.999 | 1.02 | 1.09 | 1.02 | 1
19 | O=C(O)CCl | 0.98 | 0.995 | 0.984 | 0.974 | 0.929 | 1.03 | 1.03 | 0.986 | 0.949 | 1.02
20 | CNC(=O)/C=C(\C)OP(=O)(OC)OC | 1.05 | 1.05 | 1.02 | 0.999 | 1.02 | 1.03 | 1.06 | 0.989 | 1.03 | 1.01
21 | COC(=O)c1cc(Oc2ccc(Cl)cc2Cl)ccc1[N+](=O)[O-] | 0.993 | 0.985 | 0.982 | 1.11 | 0.975 | 0.933 | 0.928 | 0.934 | 0.449 (active) | 0.958
22 | O=C(NC(=O)c1c(F)cccc1F)Nc1ccc(CO/N=C(\c2ccc(Cl)cc2)C2CC2)cc1 | 0.988 | 1 | 0.986 | 0.952 | 0.997 | 0.963 | 0.962 | 1.01 | 1.04 | 0.975
23 | N#Cc1nn(-c2c(Cl)cc(C(F)(F)F)cc2Cl)c(N)c1SC(F)(F)F | 0.857 | 1.02 | 0.985 | 0.687 (active) | 0.96 | 0.729 (active) | 1.04 | 0.571 (active) | 0.751 (active) | 0.868
24 | CS(=O)(=O)NC(=O)c1cc(Oc2ccc(C(F)(F)F)cc2Cl)ccc1[N+](=O)[O-] | 0.926 | 0.971 | 0.962 | 1.09 | 0.906 | 0.958 | 1.01 | 1.09 | 0.984 | 0.978
25 | CC(C)(O)C(Cl)(Cl)Cl.CC(C)(O)C(Cl)(Cl)Cl.O | 1.04 | 1.01 | 1.02 | 0.942 | 1.1 | 1.06 | 1.02 | 0.967 | 1.05 | 0.987
26 | O=C(O)c1ccc(Cl)nc1 | 0.946 | 1.01 | 0.967 | 1.05 | 1.1 | 1.15 | 0.974 | 0.968 | 1.02 | 1.01
27 | CC(C)[C@H](C(=O)O[C@H](C#N)c1cccc(Oc2ccccc2)c1)c1ccc(Cl)cc1 | 0.973 | 0.962 | 0.959 | 0.934 | 0.954 | 0.901 | 1.01 | 1.09 | 0.923 | 1.01
